Screening data from PubChem.
mHTT-CaM PPI inh – inhibitors of human mutant huntingtin-calmodulin interaction; P42858; AlphaScreen His-mHTT/GST-CaM binding, luminescence; inhibition, % at 15 µM; 190,000 tested, 3.6% active;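 note: 0% = both proteins with DMSO and 100% = one protein alone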
Pf apPOL block – Pf-apPOL DNA polymerase inhibition. 210,000 tested, 0.25% active. Recombinant Pf-apPOL, molecular beacon fluorescence, 1.5 h. inhibition, % at 10 µM. AID 1794808
Starred values were filed as active, the others as inactive; / = no result shown; ! = not confirmed by another sample. Only some compounds are listed: those with a hit (about 3.6% of all), similar ones and a draw of the others. Cut-off read from the data, not from the text of the source: active = inhibition above about 50%; inactive = the rest.

SMILES | mHTT-CaM PPI inh | Pf apPOL block
COc1ccc(CC(=O)Nc2ccccc2)cc1OC | -2 | -6
COc1cc(C2CC(=O)Oc3cc(O)ccc32)cc(OC)c1OC (configuration not stated) | 3 | -5
COc1ccc(C2/C=C\CN(C(=O)c3ccccc3)[C@@H](Cc3ccccc3)C(=O)N2Cc2ccc(F)cc2)cc1 (some centres not stated) | 87* | -3
CCOC(=O)c1ccc(Oc2c(C)oc3cc(OS(C)(=O)=O)ccc3c2=O)cc1 | 2 | -4
Cc1ccc(CNC(=O)c2nc(-c3ccncc3)cs2)cc1 | 14 | -6
O=[N+]([O-])c1ccc(Sc2nc3ccccc3o2)c([N+](=O)[O-])c1 | 12 | 2
CC(C)CC1C(=O)N(Cc2cn(CCC3OCCO3)nn2)CCS(=O)(=O)N1Cc1ccc(-c2ccc(Cl)c(Cl)c2)cc1 (configuration not stated) | 72* | -5
O=C(NCc1ccco1)N1CCN(Cc2nc3cccnc3n2-c2cccc(F)c2)CC1 | 12 | 4
Cc1cc2[nH]c(C(=O)Nc3ccccc3C)c(CN3CCCC3)c2s1 | 9 | 7
Cc1cc(=O)[nH]c(-c2ccccc2)n1 | / | -2
O=C(O)c1cc2c3c(c1)C1C=CCC1C(c1cccc([N+](=O)[O-])c1)N3CC1CC=CC21 (configuration not stated) | 70* | 4
O=C(Nc1cccc(Cl)c1)c1cc([N+](=O)[O-])ccc1NCCO | 94* | 1
OCCCn1c(-c2ccc(Br)cc2)csc1=Nc1ccccc1 | 59* | 5
Cc1ccc(NC(=O)CSCc2ccccc2Cl)cc1 | -18 | 0
CN(C)c1ccc(-c2ccc3oc(C4CCCN4C(=O)C4CC4)nc3c2)cc1 (configuration not stated) | 89* | -13
COc1ccc(CSc2nnc(-c3ccc(OC)cc3)o2)cc1 | -18 | -6
COc1cccc(C2CC(c3ccc(Br)cc3)Nc3ncnn32)c1OC (configuration not stated) | 51* | -8
Cc1ccnc(Nc2ccc(NCCNC(=O)c3c(F)cccc3F)nn2)c1 | 100* | -6
CCC1=NN(C(=O)c2cccc(C)c2O)C(O)(c2ccc(Br)cc2)C1 (configuration not stated) | 87* | -4
COc1cc(C)nc2ccc(NC(=O)Nc3ccc(Cl)cc3)cc12 | 25 | 3
CC1C(=O)N(Cc2cn(CCC3OCCCO3)nn2)CCS(=O)(=O)N1Cc1ccc(-c2ccc(F)nc2)cc1 (configuration not stated) | 15 | -14
Cc1ccc(C2=NN(CC(=O)N3CCC4(CC3)OCCO4)C(=O)CC2)cc1 | -2 | -12
CC(C)NC(=O)c1ccccc1NC(=O)CN(c1ccccc1F)S(=O)(=O)c1ccccc1 | 3 | 92*
CC1CCN(C(=O)C2CCN(c3cnc(N4CCCCC4)nc3)CC2)CC1 | -3 | 0
Oc1ccccc1C1CC(c2ccc3c(c2)OCO3)=NC(c2cccc(F)c2)N1 (configuration not stated) | 4 | -3
SMILES | mHTT-CaM PPI inh | Pf apPOL block
COc1cc(C2c3sc(=O)[nH]c3SC3C4CCC(C4)C23)ccc1O (configuration not stated) | 57* | 2
Cc1cccc(-n2cnc3cc(C(=O)NCc4cccnc4)ccc32)c1 | 0 | 25
COc1ccc(CNC(=O)C2(C)CCCN(S(=O)(=O)c3ccc(C(C)=O)cc3)C2)cc1 (configuration not stated) | 0 | -5
CC(C)(C)c1ccc(OCCSc2nc(N)cc(=O)[nH]2)cc1 | 11 | -5
O=C(Nc1cc(Cl)ccc1Cl)c1cccc(S(=O)(=O)N2CCCCC2)c1 | -11 | -9
O=C(Nc1cc(Cl)cc(Cl)c1)c1ccc(F)c(S(=O)(=O)NCCc2ccccc2)c1 | 40 | 39
COc1ccc2cccc(NC(=O)c3c(F)cccc3Cl)c2n1 | -10 | -1
COc1ccc(NC(=O)c2sc3nc4c(c(-c5ccc(C)o5)c3c2N)CCCC4)cc1 | 69* | -3
CCN(CC)C(=O)c1cccc(N2CCNC(c3ccccc3)C2)n1 (configuration not stated) | -7 | -6
O=C(NCCCO)C(=O)Nc1ccc(Cl)c(C(F)(F)F)c1 | -6 | -11
N#Cc1c(-n2ncnc2-c2ccc([N+](=O)[O-])cc2)sc2c1CCCC2 | 13 | -1
Cc1onc(-c2ccccc2Cl)c1C(=O)Nc1ccc2c(c1)OCO2 | -5 | 2
CCOc1ccc(C(=O)Nc2ccc(-n3nncc3-c3ccccc3)cc2)cc1OCC | 20 | -3
CCCN1C(=O)Cc2ccccc2C1C(=O)NCc1ccccc1OC (configuration not stated) | -1 | 0
CCN1CCN(C2CCN(C(=O)c3cc(C)cc(C)c3)CC2)C1=O | 95* | -2
COc1cc(OC)c2c(c1C(CCN1CCCC1)c1ccc(N(C)C)cc1)OC(=O)CC2c1ccc(N(C)C)cc1 (configuration not stated) | 100* | -10
CCCN1CCC(=O)N([C@H](CSc2ccccc2)c2ccccc2)CC1 | 34 | -7
COc1cc(C)c(S(=O)(=O)n2cnc3cc(C)c(C)cc32)cc1C | 67* | -3
O=C(CSc1nc(=O)[nH]c2c1CCC2)c1ccc(Cl)cc1 | 36 | 76*
Cc1ccc(-c2nc(C(=O)NCCc3ccc(Cl)cc3)cs2)n1C | 24 | -3
COc1ccc(N2CCN(C(=O)c3sc4cccc(F)c4c3OC)CC2)cc1 | 64* | 0
COc1ccc(Cl)cc1NC(=O)C1CCCCC1C(=O)O (configuration not stated) | -1 | 0
O=C(NCc1ccc(N2CCCCC2)cc1)c1cn2c(n1)CCCC2 | 22 | -5
Nc1ncnc(Nc2ccccc2N=Cc2ccccc2O)c1[N+](=O)[O-] | 16 | 1
CCCCCSc1nnc(-c2cc(Br)ccc2N)c(=O)[nH]1 | -2 | 0
SMILES | mHTT-CaM PPI inh | Pf apPOL block
Cc1cc(C)cc(NC(=O)C2CC(=O)N(CCc3c[nH]c4ccc(Cl)cc34)C2)c1 (configuration not stated) | 100* | -3
CCC(=O)Nc1ccc(S(=O)(=O)Nc2c(C)cc(C)cc2C)cc1 | -2 | 2
CC(C)(C)C(=O)NC(Nc1cccc2cccnc12)C(Cl)(Cl)Cl (configuration not stated) | 1 | -11
CCOc1ccc(N=c2scc(-c3ccc(Br)cc3)n2CCO)cc1 | 19 | -4
CCCCN(CC)S(=O)(=O)c1ccc(C(=O)Nc2nnc(C3CC3)o2)cc1 | 16 | -18
Cc1cccc(C(=O)N2CCc3c(c(C(=O)NCc4ccc5c(c4)OCO5)nn3C)C2)c1 | 62* | -8
Cc1ccc(C2=N/C(=C\c3ccc(I)cc3)C(=O)O2)cc1 | -4 | 8
O=[N+]([O-])c1ccc(N2CCCCCC2)nc1 | 5 | 99*
Nc1cc(Br)cc2cccnc12 | -5 | 6
COC(=O)c1c(C)oc(C)c1S(=O)(=O)Nc1c(-c2ccccc2)c(C(F)(F)F)nn1C | / | 8
COCCNC(=O)C1(C)CCC(=O)N1CCc1ccc(Cl)cc1 (configuration not stated) | -4 | -3
C[C@H](c1ccccc1)N1C[C@@H](COCc2ccccc2)Oc2cc(N3CCC[C@@H]3CO)ccc2S1(=O)=O | 68* | -4
Cc1ccc(OCCN2CCCC2)c([N+](=O)[O-])c1 | 1 | -1
CCc1ccc(C2CC(c3ccccc3Cl)Nc3nc(N)nn32)cc1 (configuration not stated) | 52* | -4
